The source of these data is PubChem BioAssay AID602310 (National Center for Advancing Translational Sciences (NCATS), 2012).

About 310 (0.076%) of roughly 410,000 compounds were called active. Another 2% or so got no clear call; they are omitted. Calls follow the shape of the dose curve; as a rule, active = well fitted curve in the direction sought with a large enough effect; inconclusive = small, poorly fitted or top-dose-only effect; inactive = flat fitted curve, though single readings scatter. The list comes from a sample in which actives are over-represented; it also holds similar structures and randomly drawn compounds.
% is scaled to controls: 0 for no effect and ±100 for the full control effect; potency is read from the fitted curve at half-maximal effect.

DNA dC->dU-editing enzyme APOBEC-3G (Homo sapiens), sequence (Q9HC16 whole entry, looked up): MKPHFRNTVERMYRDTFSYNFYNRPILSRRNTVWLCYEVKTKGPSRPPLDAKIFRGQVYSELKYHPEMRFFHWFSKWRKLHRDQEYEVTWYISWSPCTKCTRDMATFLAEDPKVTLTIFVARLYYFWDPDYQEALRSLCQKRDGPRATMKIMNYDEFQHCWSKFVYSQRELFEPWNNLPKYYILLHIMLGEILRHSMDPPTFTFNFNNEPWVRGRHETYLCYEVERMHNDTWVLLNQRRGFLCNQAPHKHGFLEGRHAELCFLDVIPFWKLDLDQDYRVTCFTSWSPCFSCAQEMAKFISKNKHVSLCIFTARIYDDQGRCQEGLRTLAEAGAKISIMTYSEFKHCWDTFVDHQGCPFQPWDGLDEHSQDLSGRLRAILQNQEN

The test has as its target DNA dC->dU-editing enzyme APOBEC-3G (Homo sapiens) (UniProt Q9HC16). Kind of test: qHTS for Inhibitors of Vif-A3G Interactions: qHTS. Also: nearly all actives have a fitted effect of over 60% in size.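 As to activity, negative = active: hits raise eYFP signal because A3G escapes Vif-driven loss.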 Conditions: HeLa A3G-eYFP + Vif (tagged APOBEC3G with the HIV-1 protein that degrades it), YFP fluorescence, overnight; series mostly up to 46.1 µM; activity, negative = active: at the top concentration. The source says:
The recent discovery and characterization of host restriction factors, which provide a potent defense to invading retroviruses, has provided new targets for antiviral drug development. APOBEC3G (A3G) and APOBEC3F (A3F) are potent cytidine deaminases that block HIV-1 replication; HIV-1 expresses the Vif protein, which counteracts A3G and A3F by binding to them and inducing their proteasomal degradation. The Vif-A3G and Vif-A3F interactions provide two potential targets for development of small molecules which can interfere with the ability of Vif to degrade A3G or A3F. […] To identify inhibitors that can interfere with Vif mediated degradation of A3G and A3F, we have developed Hela cell lines that stably express A3G or A3F tagged with eYFP at the C-terminal end (A3G-eYFP or A3F-eYFP, respectively) and Vif. In the absence of an inhibitor, Vif induces degradation of A3G-eYFP and A3F-eYFP, and the cells are not fluorescent. In the presence of an inhibitor, it is expected that Vif will be unable to degrade A3G-eYFP and/or A3F-eYFP, resulting in an increase in yellow fluorescence. In this assays Vif A3G was screened against the Molecular Library Small Molecule Repository (MLSMR). NIH Chemical Genomics Center [NCGC] NIH Molecular Libraries Probe Centers Network [MLPCN] MLPCN Grant: MH093245 Assay Submitter (PI): Vinay Pathak, National Cancer Institute
5 uL of 700 cells/well of A3G-YFP cells are dispensed into black, clear bottom plates. The plates are incubated overnight at 37 deg C. 23 nL of compounds are added by pintool. The plates are incubated overnight at 37 deg C and then read on the TTP Acumen (Ex 488/ Em 500-530).
In general terms: Quantitative high-throughput screening tests each substance at several concentrations.
`O=c1[nH]c(=O)n(Cc2ccccc2)c(O)c1/C=N/Nc1c(F)c(F)c(F)c(F)c1F`: the “activity, negative = active” value is -1.03% (inactive). The same measure, in the same setting: next, `ClCCN(CCCl)c1ccc(C=Nc2ccc(/C=C/c3ccnc4ccccc34)cc2)cc1`: -17.1% (inactive). With `CC/C(=N\NC(=O)c1ccccc1O)c1c(O)n(Cc2ccccc2)c(=O)[nH]c1=O`, the Potency is 10 µM (active). For the compound `CCC(=NCCc1ccccc1)c1c(O)n(C2CCCCC2)c(=O)[nH]c1=O`, the “activity, negative = active” value was -0.155% (inactive).
